Screening results: PubChem, several laboratories
CYP2C19 activ – increases human CYP2C19 enzyme activity; P33261; recombinant CYP2C19, luciferin-H EGE luminescence; active compounds read high; 0 = fully inhibited enzyme, 1 = untreated enzyme; activation factor at 5 µM; 96,000 tested, under 10 active; AID 1025;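 active means activation factor of at least 2 at 5 µM in the primary screen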;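 further: 0 = wells with 2.5 mM tranylcypromine and 1 = vehicle-only wells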
Target sequence (P33261 whole entry, looked up): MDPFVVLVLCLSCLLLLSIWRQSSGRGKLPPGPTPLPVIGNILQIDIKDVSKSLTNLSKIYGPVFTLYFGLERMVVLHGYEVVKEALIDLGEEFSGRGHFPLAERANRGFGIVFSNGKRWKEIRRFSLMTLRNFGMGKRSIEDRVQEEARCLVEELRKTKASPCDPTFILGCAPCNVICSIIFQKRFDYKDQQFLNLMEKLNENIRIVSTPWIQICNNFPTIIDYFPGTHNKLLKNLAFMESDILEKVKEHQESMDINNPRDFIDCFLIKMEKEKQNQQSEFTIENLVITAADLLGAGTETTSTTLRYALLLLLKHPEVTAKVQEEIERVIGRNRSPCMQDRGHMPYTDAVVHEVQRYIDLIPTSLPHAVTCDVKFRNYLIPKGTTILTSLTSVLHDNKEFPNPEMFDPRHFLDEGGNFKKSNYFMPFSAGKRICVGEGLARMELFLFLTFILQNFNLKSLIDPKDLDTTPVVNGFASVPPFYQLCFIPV
CYP2C19 inh – human CYP2C19 inhibition; 96,000 tested, 21% active; CYP2C19 Supersomes, luciferin-H EGE luminescence, 30 min; P33261; inhibition, % at 5 µM; AID 778;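 active means CYP2C19 inhibition above a set limit at 5 µM in the primary screen, cut at about 50% in these data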;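 further: plate controls were negative control wells for no effect and 2.5 mM tranylcypromine positive control for full effect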
hDAT+cocaine – human DAT dopamine uptake with cocaine, either direction. 110,000 tested, 1.3% active. Q01959. LLC-PK1 hDAT cells, [14C]-dopamine uptake with cocaine IC80; actives deviate in either direction. B-score at 10 µM;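 active means Z score or B-score, a plate-position-corrected score, falls beyond the plate's 99.7% confidence bounds, in either direction; inactive means both scores lie inside the 99.7% bounds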;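 further: scored against the spread of the other compound wells on the same plate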
CYP2C9 act – increases human cytochrome P450 2C9 activity; recombinant CYP2C9, luciferin-H conversion, luminescence; active compounds read high; factor 1 = untreated enzyme, 0 = blocked; 96,000 tested, 1.4% active; activation factor at 5 µM; P11712;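 active means activation factor of 2 or more for CYP2C9 at a 5 µM dose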;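 further: 0 = sulfaphenazole-blocked wells and 1 = vehicle-only wells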
CYP2C9 inhib – human CYP2C9 inhibition. 96,000 tested, 20% active. CYP2C9 Supersomes, luciferin-H conversion, luminescence. inhibition, % at 5 µM. AID 777;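 active means blocking of liver enzyme CYP2C9 beyond about 50% at 5 µM, limit read from the data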
D1 mod – allosteric modulators of human D1 dopamine receptor | B-score at 10 µM | 58,000 tested, 5.9% active | HEK293 D1, CRE-luciferase, dopamine EC30 potentiation; actives deviate in either direction | P21728;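 active means luminescence count or its row- and column-corrected plate score outside the 99.7% band of the plate's sample wells, on either side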
The depositor's hits bear a star; . = no result shown. An excerpt weighted towards active compounds, which were near 28% of everything screened.

SMILES | CYP2C19 activ | CYP2C19 inh | hDAT+cocaine | CYP2C9 act | CYP2C9 inhib | D1 mod
C=CCSc1nc(C)cc(/C=C\c2ccccc2)c1C#N | 0.9 | 7.1 | -0.246 | 2.2* | -116.7 | .
COc1ccc(C(=O)NC2CCN(C(=S)Nc3cccc(C)c3C)CC2)cc1 | 1.1 | -8.4 | . | 1.1 | -13.2 | .
CN1CCN(C(=O)CN(c2cc(C(F)(F)F)ccc2Cl)S(C)(=O)=O)CC1 | 0.7 | 28.0 | 0.0135 | 1 | -0.4 | .
COc1cc(S(=O)(=O)N2CCCCC2)ccc1NC(=O)c1ccccc1Cl | . | . | 1.25 | . | . | .
Cc1nn(Cc2ccccc2)c(C)c1NC(=O)CSc1nnc(-c2cc(Cl)ccc2O)n1C | 0.9 | 14.3 | 1.68 | 0.6 | 43.4 | 0.0692
CCOc1cc(C2Nc3ccccc3C(=O)N2c2ccccc2OC)ccc1O (stereo not drawn) | 0.8 | 20.9 | 0.331 | 0.5 | 52.3* | -0.0508
CCC(CC)c1nnc(NC(=O)c2ccc(N3CCCC3=O)cc2)s1 | 1.1 | -11.1 | 1.13 | 1 | 3.6 | .
COC(=O)c1cc2c([nH]c3ccccc32)c(C)n1 | 0.4 | 62.1* | -0.881 | 1 | -3.2 | -0.0982
CCOC(=O)CC1C(=O)NCCN1S(=O)(=O)c1ccc(Cl)cc1 (stereo not drawn) | 0.9 | 13.2 | 0.172 | 1.1 | -8.5 | .
COC(=O)c1sc(N)c(C(=O)OC)c1CSc1nc2sc3c(c2c(=O)n1C)CCC3 | . | . | 1.13 | . | . | 0.0228
Cc1ccc(C)c(OCC(=O)NCCN(C)C)c1 | 1 | -2.0 | 0.148 | 1.1 | -5.2 | .
CC(=O)C1=C(C)Nc2ncnn2C1c1ccc(Cl)cc1 (stereo not drawn) | 0.4 | 63.8* | -0.879 | 0.4 | 59.3* | -0.878
CCC(CC)NCc1ccc(OC)cc1OC | 1.2 | -15.1 | -0.892 | 1.1 | -11.7 | -0.68
Cc1cc(/C=N/n2cnnc2)c(C)n1-c1ccccc1 | 0 | 100.0* | 0.182 | 0.3 | 72.6* | .
COC(=O)NC1CSCC1OC(=O)CN1C(=O)c2ccccc2C1=O (stereo not drawn) | 0.7 | 31.8 | -0.119 | 1 | 0.3 | -0.332
COc1ccc(C(=O)CSc2nnc(C3CC3)n2N)cc1 | 0.6 | 38.4 | -1.9 | 0.7 | 31.1 | .
COc1ccc(S(=O)(=O)NCc2ccccn2)c(Cl)c1Cl | 0.1 | 87.8* | -1.25 | 2* | -102.6 | 1.07
Cn1c(NC(=O)C2CCCO2)cc(=O)n(C)c1=O (stereo not drawn) | 0.8 | 22.8 | -0.418 | 0.3 | 65.6* | -0.194
O=S1(=O)C=C(SCc2ccc(Cl)c(Cl)c2)Nc2ccccc21 | 0.3 | 68.5* | 0.339 | 0.3 | 71.0* | .
CCn1c(SCC(=O)c2ccc(OC)cc2)nnc1C1CC1 | 0.5 | 54.9* | 0.277 | 1.1 | -7.5 | .
Cc1ccc2oc3c(c(=O)c2c1)C(c1cccc(O)c1)N(c1ccccn1)C3=O (stereo not drawn) | 0.8 | 20.2 | -0.152 | 1.1 | -10.6 | 1.88
c1ccc2nc3ccccc3nc2c1 | . | . | -1.09 | . | . | .
CCC(=O)N1CCN(c2ccc(NC(=O)COc3ccccc3Cl)cc2)CC1 | 0.2 | 80.7* | -0.032 | 0.3 | 70.7* | .
O=C(OCn1ncc(Cl)c(Cl)c1=O)c1ccc(C(F)(F)F)cc1 | 0.2 | 83.1* | -1.46 | 0.8 | 22.5 | .
CCCCC(=O)O | . | . | 0.0549 | . | . | .
SMILES | CYP2C19 activ | CYP2C19 inh | hDAT+cocaine | CYP2C9 act | CYP2C9 inhib | D1 mod
Cc1cc(Cl)ccc1OCC(=O)Nc1ccccc1N1CCOCC1 | 0.1 | 91.2* | 0.421 | 0.1 | 94.5* | 0.00508
CN(C(=O)OCc1ccccc1)C(CC(N)=O)C(=O)O (stereo not drawn) | 1 | -3.9 | 0.558 | 1 | 0.1 | .
Cc1ccc(NC(=O)CCc2c(C)nc3ncnn3c2C)nc1 | 1.1 | -6.0 | -0.225 | 0.8 | 15.0 | 0.144
O=c1c2ccccc2nc2n1C(CSc1ccc(Br)cc1)CN2 (stereo not drawn) | 1.1 | -13.5 | -0.229 | 1.1 | -13.2 | .
COC(=O)C(CC(=O)c1ccc(Cl)cc1)c1ccc(C(C)C)cc1 (stereo not drawn) | 1 | 2.0 | 0.701 | 1.2 | -24.9 | .
O=C(CCCCO)CCCCCCCC[C@H]1N[C@H](CO)[C@H](O)[C@@H]1O[C@@H]1O[C@H](CO)[C@@H](O)[C@H](O)[C@H]1O | . | . | 0.356 | . | . | .
CC1=C(C(=O)N2CCN(c3cc(C)ccc3C)CC2)C2(CCC(C)CC2)OC1=O (stereo not drawn) | . | . | 0.393 | . | . | .
CC(C)(C)c1cn(-c2ccc(Cl)cc2)c(=S)[nH]1 | 0.3 | 73.4* | 0.0805 | 0.7 | 27.0 | .
CCOC(=O)c1c(C)[nH]c(C)c1C(=O)COC(=O)CNC(=O)c1ccc(OCC)cc1 | 0.5 | 53.4* | -0.185 | 0.7 | 25.5 | 0.798
COC(=O)c1ccc(Cn2nnc3ccccc3c2=O)o1 | 0.8 | 17.0 | 0.699 | 0.9 | 14.6 | 1.48
C/C(Sc1nnc(Cc2ccccc2)o1)=C(/O)c1ccccc1 | 0.4 | 61.4* | 0.0502 | 0.3 | 67.5* | -0.0211
COC(=O)c1sccc1NC(=O)c1cc2c(s1)CCCC2 | 0.6 | 36.2 | . | 0.4 | 61.2* | -0.962
Cc1ncc2c(c1OC(=O)c1ccccc1)COC(C)(C)OC2 | 0 | 99.9* | 0.163 | 0.2 | 77.6* | .
COC(=O)Cn1nc(-c2ccc(C)c(S(=O)(=O)N(C)C)c2)c2ccccc2c1=O | 0.8 | 20.0 | 2.7 | 0.4 | 59.0* | 0.601
Cc1ccc(-c2nc3cnccn3c2Nc2c(C)cccc2C)o1 | 0 | 99.2* | 0.00587 | 0.4 | 63.2* | .
CCOc1ccccc1C(=O)NC(C(=O)OCC(=O)Nc1nnc(-c2ccccc2)o1)C(C)C (stereo not drawn) | 0.8 | 16.2 | 1.79 | 0.8 | 20.0 | -0.687
Cc1sc2nc(SCC(=O)NCc3ccco3)[nH]c(=O)c2c1C | 1.2 | -17.3 | -0.0296 | 0.7 | 33.4 | 0.261
O=C(Cn1c(CN2CCCCC2)nc2ccccc2c1=O)NCc1ccco1 | 0.5 | 54.7* | 0.34 | 0.3 | 75.0* | -0.907
COC(=O)c1ccc(CSc2nnnn2C)o1 | 0.7 | 28.8 | -0.257 | 0.9 | 7.1 | 0.774
CC(C)(C)CN1C(=O)C(=O)NC[C@@H]1CCCCN | . | . | -0.762 | . | . | .
CCCC(=O)Nc1nnc(SCC(=O)NCc2cccs2)s1 | 0.8 | 16.8 | -0.516 | 1 | 3.0 | .
CC(C)CC(=O)Nc1ccc(C(=O)Cn2nc(C(=O)O)c3ccccc3c2=O)cc1 | 0.8 | 15.9 | 1.33 | 0.5 | 47.6 | .
COCc1n[nH]c(=S)n1-c1ccccc1 | 0.9 | 12.1 | -0.511 | 1 | 3.7 | .
O=C(COC(=O)c1cccc(NC(=O)c2ccco2)c1)c1ccc(Br)cc1 | 0.9 | 11.3 | -0.428 | 2.3* | -134.0 | -0.286
Cc1ccc(NC(=O)c2ccc(S(=O)(=O)N3CCC(C)CC3)cc2)cc1 | 0.8 | 23.0 | -0.0152 | 0.7 | 26.4 | .
CCNC(=O)CN(c1ccccc1)S(=O)(=O)c1ccc(Cl)cc1 | 0.3 | 68.9* | 0.264 | 0.7 | 33.1 | .
O=C(NC1=NCCS1)C1Cc2ccccc2CN1C(=O)c1ccccc1 (stereo not drawn) | 0.2 | 78.9* | -1.1 | 0.6 | 41.6 | 0.13
O=C(Cc1cccs1)Nc1nc2ccccc2s1 | 0.4 | 55.6* | -1.35 | 0.5 | 49.9 | 0.0719
